PubChem BioAssay (NCATS)
Results filed as inconclusive are left out. The source made the active and inactive calls. Unless noted, calls follow the shape of the dose curve; as a rule, active = well fitted curve in the direction sought with a large enough effect; inconclusive = small, poorly fitted or top-dose-only effect, or another doubt; inactive = no such curve, though single readings can be large; an effect the other way counts as inactive or inconclusive.

Tests used:
[1] = molecular target: Alpha-galactosidase (Coffea arabica) (UniProt Q42656); test: Counterscreen for Glucocerebrosidase Inhibitors: qHTS Assay for Coffee Bean alpha-Galactosidase at pH 4.5 (AID 957);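 also: plate controls were enzyme alone for no effect and no enzyme for full effect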
Sequence of Alpha-galactosidase (Coffea arabica) (Q42656 whole entry, looked up): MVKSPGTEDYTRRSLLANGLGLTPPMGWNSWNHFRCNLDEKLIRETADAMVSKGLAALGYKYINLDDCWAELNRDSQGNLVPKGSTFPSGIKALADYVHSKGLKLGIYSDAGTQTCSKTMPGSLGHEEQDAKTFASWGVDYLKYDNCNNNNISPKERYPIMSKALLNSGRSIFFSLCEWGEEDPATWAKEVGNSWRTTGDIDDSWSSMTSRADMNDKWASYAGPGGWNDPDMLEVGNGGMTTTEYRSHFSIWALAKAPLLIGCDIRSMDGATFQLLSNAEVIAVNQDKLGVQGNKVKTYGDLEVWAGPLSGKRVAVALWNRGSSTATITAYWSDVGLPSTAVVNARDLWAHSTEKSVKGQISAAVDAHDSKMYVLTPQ
Outline: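 Coffee bean alpha-galactosidase 2 nM, substrate 4-MU-alpha-Gal 80 uM, pH 4.5 citrate/Tween-20, 20 min RT. Cpd titration 0.7 nM–77 uM. Stop pH 10, fluorescence 365/440 nm; Hill-equation AC50.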

[2] = molecular target: Alpha-galactosidase (Coffea arabica) (UniProt Q42656); test: Counterscreen for Glucocerebrosidase Inhibitors: qHTS Assay for Coffee Bean alpha-Galactosidase at pH 5.9 (AID 998);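 also: plate controls were uninhibited enzyme for no effect and no-enzyme basal signal for full effect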
Outline: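 Compounds were titrated from 0.7 nM to 77 uM against green coffee bean alpha-galactosidase (2 nM) using 80 uM fluorogenic 4-methylumbelliferyl substrate. After 20 min at room temperature, reactions were stopped at pH 10 and read by fluorescence.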

[3] = High Content Imaging Cell-Based qHTS for Inhibitors of the mTORC1 Signaling Pathway in MEF (Tsc2-/-, p53-/-) Cells (AID 2666);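 also: percent of cells scored positive for phospho-rpS6 Ser235/236 immunostaining by imaging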
Outline: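 Cells were plated, dosed with compound after 24 hrs, and incubated another 24 hrs at 37 degree Celsius. Fixed cells were immunostained for phospho-rpS6 Ser235/236 and counterstained, and the normalized signal was scored as % active cells against rapamycin and DMSO controls.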

[4] = Validation screen for inhibitors of Lassa infection (AID 463096; calls by dose curve; also: % is scaled to controls: 0 for no effect and ±100 for the full control effect)
[5] = molecular target: M-phase phosphoprotein 8 (Homo sapiens) (UniProt Q99549); test: qHTS Validation Assay for Inhibitors for MPP8 Chromodomain Interactions with Methylated Histone Tails (AID 488949);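 also: 50 nM MPP8 with 50 nM peptide preformed then compounds added for 30 min; AlphaScreen signal from MPP8 chromodomain bound to biotinylated H3K9me3 peptide; top concentration of the series differs between compounds; % is scaled to controls: 0 for no effect and ±100 for the full control effect; nearly all actives have a fitted effect of over 55% in size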
Sequence of M-phase phosphoprotein 8 (Homo sapiens) (Q99549 whole entry, looked up): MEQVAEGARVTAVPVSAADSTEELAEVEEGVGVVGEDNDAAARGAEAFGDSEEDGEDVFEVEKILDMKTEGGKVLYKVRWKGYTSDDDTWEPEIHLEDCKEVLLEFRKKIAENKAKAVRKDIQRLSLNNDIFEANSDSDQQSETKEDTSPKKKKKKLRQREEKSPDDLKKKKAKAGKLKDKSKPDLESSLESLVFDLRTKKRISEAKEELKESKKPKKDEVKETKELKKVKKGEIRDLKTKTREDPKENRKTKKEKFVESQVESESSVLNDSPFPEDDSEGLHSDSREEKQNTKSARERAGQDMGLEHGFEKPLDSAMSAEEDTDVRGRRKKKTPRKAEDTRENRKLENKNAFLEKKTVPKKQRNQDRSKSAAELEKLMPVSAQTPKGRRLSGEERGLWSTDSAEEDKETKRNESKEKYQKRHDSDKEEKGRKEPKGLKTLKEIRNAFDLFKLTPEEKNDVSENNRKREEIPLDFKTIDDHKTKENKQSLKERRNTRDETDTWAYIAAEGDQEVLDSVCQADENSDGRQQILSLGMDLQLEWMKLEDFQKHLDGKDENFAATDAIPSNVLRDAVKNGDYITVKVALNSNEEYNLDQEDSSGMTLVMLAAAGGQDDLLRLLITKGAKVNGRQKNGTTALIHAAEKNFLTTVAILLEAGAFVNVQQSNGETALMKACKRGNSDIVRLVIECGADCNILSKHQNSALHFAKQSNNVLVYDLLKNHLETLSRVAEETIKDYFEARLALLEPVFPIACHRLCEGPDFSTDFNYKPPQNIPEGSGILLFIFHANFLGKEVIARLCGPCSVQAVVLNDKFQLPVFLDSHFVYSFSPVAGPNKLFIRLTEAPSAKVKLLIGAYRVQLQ
Outline: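 50 nM MPP8 + 50 nM b-H3K9me3 peptide, PBS pH 7.4/0.01% Tween-20, 30 min RT; + cpd 30 min RT; + AlphaScreen donor/Ni-chelate acceptor beads 10 ug/mL final, 30 min dark; luminescence read.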

[6] = molecular target: Ubiquitin carboxyl-terminal hydrolase 1 (Homo sapiens) (UniProt O94782); test: Inhibitors of USP1/UAF1: Pilot qHTS (AID 504865);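 also: rhodamine fluorescence freed from ubiquitin-rhodamine substrate followed over time; top concentration of the series differs between compounds; % is scaled to controls: 0 for no effect and ±100 for the full control effect; nearly all actives have a fitted effect of over 35% in size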
Sequence of Ubiquitin carboxyl-terminal hydrolase 1 (Homo sapiens) (O94782 whole entry, looked up): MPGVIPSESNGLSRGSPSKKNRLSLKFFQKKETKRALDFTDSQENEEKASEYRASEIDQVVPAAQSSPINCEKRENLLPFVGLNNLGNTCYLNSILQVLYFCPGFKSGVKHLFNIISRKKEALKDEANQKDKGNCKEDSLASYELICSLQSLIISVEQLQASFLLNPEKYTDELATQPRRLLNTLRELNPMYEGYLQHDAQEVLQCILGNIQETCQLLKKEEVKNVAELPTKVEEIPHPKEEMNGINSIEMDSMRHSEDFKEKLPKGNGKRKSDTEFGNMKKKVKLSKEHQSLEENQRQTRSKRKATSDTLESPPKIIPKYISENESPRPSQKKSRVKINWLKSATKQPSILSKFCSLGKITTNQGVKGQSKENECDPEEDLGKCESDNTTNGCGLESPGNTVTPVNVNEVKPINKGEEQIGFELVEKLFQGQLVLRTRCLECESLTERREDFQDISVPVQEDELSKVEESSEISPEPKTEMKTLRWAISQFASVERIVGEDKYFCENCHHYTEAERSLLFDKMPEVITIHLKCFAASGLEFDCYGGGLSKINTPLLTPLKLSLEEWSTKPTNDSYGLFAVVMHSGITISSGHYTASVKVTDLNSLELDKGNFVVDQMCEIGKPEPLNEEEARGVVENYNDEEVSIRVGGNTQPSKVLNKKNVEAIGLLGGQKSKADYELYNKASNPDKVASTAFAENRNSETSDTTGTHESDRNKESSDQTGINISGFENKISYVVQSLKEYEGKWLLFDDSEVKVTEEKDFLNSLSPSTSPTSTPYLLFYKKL
Outline: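 In 50mM HEPES pH 7.8 containing 0.5mM EDTA, 1mM TCEP, 0.1 mg/ml BSA and 0.01% Tween-20, 1nM USP1/UAF1 is exposed to compound for 15 min, then Ub-Rho (150nM final) is added and fluorescence is read over time.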

[7] = HTS Assay for Allosteric Antagonists of the Human D2 Dopamine Receptor: Hit Validation in HTRF (AID 624455);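 also: stable D1 dopamine receptor cell line scored for blocking the D1 response; % is scaled to controls: 0 for no effect and ±100 for the full control effect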
Outline: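 First, antagonism was screened by calcium flux in a force-coupled, inducible Hek293 Trex D2 line challenged with EC80 dopamine. Hits then went into an HTRF assay in cells stably expressing D1, testing inhibition of the D1 response.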

[8] = molecular target: Arylsulfatase A (Homo sapiens) (UniProt P15289); test: qHTS screen for enhancers of Arylsulfatase A (ASA1): LOPAC Validation Assay (AID 720538)
Sequence of Arylsulfatase A (Homo sapiens) (P15289 whole entry, looked up): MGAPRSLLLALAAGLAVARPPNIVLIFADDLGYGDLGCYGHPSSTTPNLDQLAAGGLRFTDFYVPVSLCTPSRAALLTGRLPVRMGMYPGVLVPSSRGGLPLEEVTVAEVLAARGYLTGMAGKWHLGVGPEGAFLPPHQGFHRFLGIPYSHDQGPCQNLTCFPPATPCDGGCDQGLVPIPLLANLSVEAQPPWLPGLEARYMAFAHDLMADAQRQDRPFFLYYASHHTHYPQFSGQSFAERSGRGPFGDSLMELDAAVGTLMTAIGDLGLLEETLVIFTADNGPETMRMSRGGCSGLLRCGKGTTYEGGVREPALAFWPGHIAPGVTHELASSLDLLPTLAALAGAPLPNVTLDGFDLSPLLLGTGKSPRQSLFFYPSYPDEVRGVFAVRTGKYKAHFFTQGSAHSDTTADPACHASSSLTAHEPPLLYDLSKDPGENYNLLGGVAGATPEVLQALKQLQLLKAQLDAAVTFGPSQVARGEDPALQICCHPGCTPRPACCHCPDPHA
Outline: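 MLD patient fibroblasts (SV40, ASA-I179S), 1536-well; adhere 6 hrs; cpd 48h, 37 degree C, 5% CO2; pNCS 0.5mM final in lysis buffer, 14h RT; stop 1N NaOH final; fluor. Ex525/Em598.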

[9] = molecular target: Parathyroid hormone/parathyroid hormone-related peptide receptor (Homo sapiens) (UniProt Q03431); test: qHTS for PTHR1 Agonists: Optimization Screen against the NCGC LOPAC library (AID 1347079);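 also: GloSensor cAMP luminescence in HEK-293 GP2 cells expressing human PTHR1 with IBMX; 0% is about no effect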
Outline: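 Agonist readout: GloSensor cAMP luminescence, read after 15 min at room temperature. HEK-293-derived GP2 line carries PTHR1; compounds tested as a titration for 1 hr at 37C in presence of IBMX. M-PTH (1-15) served as control.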

[10] = qHTS for Inhibitors of the Functional Ribonucleoprotein Complex (vRNP) of Lassa (LASV) Arenavirus: LASV Primary Screen - GLuc reporter signal (AID 1347082; calls by dose curve; tested in HEK293 reporter line; also: % is scaled to controls: 0 for no effect and ±100 for the full control effect; nearly all actives have a fitted effect of over 60% in size)
[11] = qHTS for Inhibitors of the Functional Ribonucleoprotein Complex (vRNP) of Lassa (LASV) Arenavirus: Viability assay - alamar blue signal for LASV Primary Screen (AID 1347083; calls by dose curve; tested in HEK293 reporter line; also: % is scaled to controls: 0 for no effect and ±100 for the full control effect; nearly all actives have a fitted effect of over 80% in size)
[12] = qHTS for Inhibitors of the Functional Ribonucleoprotein Complex (vRNP) of Lymphocytic Choriomeningitis Arenaviruses (LCMV): Viability assay - alamar blue signal for LCMV Primary Screen (AID 1347085; calls by dose curve; tested in HEK293 reporter line; also: % is scaled to controls: 0 for no effect and ±100 for the full control effect; nearly all actives have a fitted effect of over 80% in size)
[13] = molecular target: Nucleoprotein (Lymphocytic choriomeningitis virus (strain Armstrong)) (UniProt P09992); test: qHTS for Inhibitors of the Functional Ribonucleoprotein Complex (vRNP) of Lymphocytic Choriomeningitis Arenaviruses (LCMV): LCMV Primary Screen - GLuc reporter signal (AID 1347086; calls by dose curve; also: % is scaled to controls: 0 for no effect and ±100 for the full control effect; nearly all actives have a fitted effect of over 70% in size)
Sequence of Nucleoprotein (Lymphocytic choriomeningitis virus (strain Armstrong)) (P09992 whole entry, looked up): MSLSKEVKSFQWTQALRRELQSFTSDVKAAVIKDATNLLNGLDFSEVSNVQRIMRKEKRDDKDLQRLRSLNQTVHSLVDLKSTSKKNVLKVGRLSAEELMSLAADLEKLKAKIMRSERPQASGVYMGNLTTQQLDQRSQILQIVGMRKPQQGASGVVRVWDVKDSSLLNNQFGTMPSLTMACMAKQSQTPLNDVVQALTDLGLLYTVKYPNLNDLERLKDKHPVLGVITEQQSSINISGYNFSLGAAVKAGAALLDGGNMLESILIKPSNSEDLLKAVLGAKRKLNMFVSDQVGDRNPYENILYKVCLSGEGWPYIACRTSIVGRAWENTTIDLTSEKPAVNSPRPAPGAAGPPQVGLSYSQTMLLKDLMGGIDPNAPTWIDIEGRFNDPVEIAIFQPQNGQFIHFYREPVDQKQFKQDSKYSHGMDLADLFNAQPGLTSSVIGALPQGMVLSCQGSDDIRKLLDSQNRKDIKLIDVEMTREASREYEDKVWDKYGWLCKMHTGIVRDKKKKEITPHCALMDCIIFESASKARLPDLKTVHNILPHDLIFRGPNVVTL

[14] = molecular target: Luciferin 4-monooxygenase (Photinus pyralis) (UniProt P08659); test: Biochemical firefly luciferase enzyme assay for NPC (AID 624030);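 also: purified P. pyralis luciferase at 10 nM with luciferin and ATP substrate; 0% = DMSO and -100% = full luciferase inhibition by PTC124 control; nearly all actives have a fitted effect of over 70% in size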
Sequence of Luciferin 4-monooxygenase (Photinus pyralis) (P08659 whole entry, looked up): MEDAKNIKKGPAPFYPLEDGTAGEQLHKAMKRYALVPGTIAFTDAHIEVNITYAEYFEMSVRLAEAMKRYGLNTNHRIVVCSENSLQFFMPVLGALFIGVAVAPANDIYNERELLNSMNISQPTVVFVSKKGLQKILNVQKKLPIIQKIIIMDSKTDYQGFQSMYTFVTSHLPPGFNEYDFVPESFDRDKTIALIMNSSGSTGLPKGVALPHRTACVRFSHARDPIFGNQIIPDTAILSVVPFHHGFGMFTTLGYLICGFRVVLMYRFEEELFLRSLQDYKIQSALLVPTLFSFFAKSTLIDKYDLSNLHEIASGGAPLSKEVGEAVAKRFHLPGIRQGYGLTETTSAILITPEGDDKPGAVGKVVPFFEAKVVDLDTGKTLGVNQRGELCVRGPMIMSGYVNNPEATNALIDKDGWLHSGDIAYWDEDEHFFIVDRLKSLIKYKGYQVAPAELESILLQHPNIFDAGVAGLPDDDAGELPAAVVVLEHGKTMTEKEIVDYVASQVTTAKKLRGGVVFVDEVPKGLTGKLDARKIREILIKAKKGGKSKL
Outline: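 Direct inhibition of firefly luciferase enzyme (10 nM final, 50 mM Tris Acetate) assessed by luminescence within 5 minutes. Percent activity scaled between DMSO and PTC124 positive control, with concentration-effect curves classified by fit quality and response.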

[15] = qHTS Assay for Identifying Gametocytocidal Compounds (AID 743244);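 also: % is scaled to controls: 0 for no effect and ±100 for the full control effect; actives lower the fluorescent signal which means gametocytes are killed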; details: P. falciparum 3D7 stage III-V gametocytes, alamarBlue, 72 h; max response: stronger effect = lower value
Outline: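 A resazurin-based viability read-out was applied to mature P. falciparum gametocytes: 72 h compound treatment, then 24 h dye incubation, with falling fluorescence signalling gametocytocidal effect.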

[16] = P-glycoprotein substrates identified in KB-8-5-11 adenocarcinoma cell line, qHTS therapeutic library screen (AID 1346987); also: % is scaled to controls: 0 for no effect and ±100 for the full control effect; nearly all actives have a fitted effect of over 65% in size
Outline: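 Steps: plate 500 KB-8-5-11 cells/well in DMEM + 10% FCS (colchicine removed); pin compounds in dose-response; incubate 72 h, 37 degree C, 5% CO2; add CellTiter-Glo, 5 min; read luminescence.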

[17] = Drug repurposing screens with cells derived from glioblastoma tumor samples (AID 1345199); details: GBM patient neurospheres viability, ATP luminescence, 48 h; Potency: tumour line A; series mostly up to 45.9 µM; also: % is scaled to controls: 0 for no effect and ±100 for the full control effect; nearly all actives have a fitted effect of over 40% in size
Outline: (§1)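 Four patient lines of CD133+ GBM neurospheres were screened at several concentrations; hits were retested in those lines plus three slower-growing GBM lines, using 48-hour treatment and ATP-based viability.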

astro = test: as above; details: viability, ATP luminescence, 48 h; series mostly up to 45.9 µM
Outline: as §1

[18] = molecular target: Cytochrome P450 1A2 (Homo sapiens) (UniProt P05177); test: p450-cyp1a2 (AID 410; calls by dose curve;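 also: -100% = full effect of reference inhibitor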)
Sequence of Cytochrome P450 1A2 (Homo sapiens) (P05177 whole entry, looked up): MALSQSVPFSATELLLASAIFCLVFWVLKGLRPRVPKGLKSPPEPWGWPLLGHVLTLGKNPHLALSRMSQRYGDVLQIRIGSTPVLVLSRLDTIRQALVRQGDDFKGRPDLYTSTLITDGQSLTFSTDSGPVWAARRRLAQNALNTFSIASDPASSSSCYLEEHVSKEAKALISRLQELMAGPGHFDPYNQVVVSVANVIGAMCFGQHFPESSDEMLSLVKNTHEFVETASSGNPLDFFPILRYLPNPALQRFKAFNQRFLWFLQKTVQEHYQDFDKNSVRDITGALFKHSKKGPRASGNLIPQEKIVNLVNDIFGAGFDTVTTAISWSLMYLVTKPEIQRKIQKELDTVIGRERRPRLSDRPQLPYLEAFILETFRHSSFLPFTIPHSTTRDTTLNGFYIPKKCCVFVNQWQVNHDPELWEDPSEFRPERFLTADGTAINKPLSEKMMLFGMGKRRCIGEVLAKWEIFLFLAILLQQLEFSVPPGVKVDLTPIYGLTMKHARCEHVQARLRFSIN
Outline: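 Luminescent readout of luciferin formed from Luciferin-ME by human CYP1A2; data normalized against complete inhibition by 57 uM furafylline. Enzyme 20nM, substrate 100uM at Km, 100mM KPO4 buffer, 60 min reaction at room temperature.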

[19] = molecular target: Mitogen-activated protein kinase 10 (Mus musculus) (UniProt Q61831); test: JNK3 AlphaScreen Assay (AID 530; active = well fitted curve in either direction with a large enough effect, not every such curve was filed as active;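 also: kinase came from lysate of stimulated human HepG2 cells; signal reports phosphorylation of biotinylated GST-cJun 1-79 at Ser73 with 10 µM ATP; % is scaled to controls: 0 for no effect and ±100 for the full control effect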)
Outline: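 Compound titrations were preincubated 15 minutes at room temperature with substrate, antibody and pre-activated JNK3-containing HepG2 lysate. Reactions were started with 10 uM ATP and stopped with EDTA-containing bead buffer for AlphaScreen detection.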

[20] = molecular target: 3',5'-cyclic-AMP phosphodiesterase 4B (Homo sapiens) (UniProt Q07343); test: qHTS Assay for Inhibitors of PDE-IV (AID 607; active = well fitted activation curve with a large enough effect in the main read-out, with a control signal flat, not every such curve was filed as active; also: % of control where 0% means no effect)
Sequence of 3',5'-cyclic-AMP phosphodiesterase 4B (Homo sapiens) (Q07343 whole entry, looked up): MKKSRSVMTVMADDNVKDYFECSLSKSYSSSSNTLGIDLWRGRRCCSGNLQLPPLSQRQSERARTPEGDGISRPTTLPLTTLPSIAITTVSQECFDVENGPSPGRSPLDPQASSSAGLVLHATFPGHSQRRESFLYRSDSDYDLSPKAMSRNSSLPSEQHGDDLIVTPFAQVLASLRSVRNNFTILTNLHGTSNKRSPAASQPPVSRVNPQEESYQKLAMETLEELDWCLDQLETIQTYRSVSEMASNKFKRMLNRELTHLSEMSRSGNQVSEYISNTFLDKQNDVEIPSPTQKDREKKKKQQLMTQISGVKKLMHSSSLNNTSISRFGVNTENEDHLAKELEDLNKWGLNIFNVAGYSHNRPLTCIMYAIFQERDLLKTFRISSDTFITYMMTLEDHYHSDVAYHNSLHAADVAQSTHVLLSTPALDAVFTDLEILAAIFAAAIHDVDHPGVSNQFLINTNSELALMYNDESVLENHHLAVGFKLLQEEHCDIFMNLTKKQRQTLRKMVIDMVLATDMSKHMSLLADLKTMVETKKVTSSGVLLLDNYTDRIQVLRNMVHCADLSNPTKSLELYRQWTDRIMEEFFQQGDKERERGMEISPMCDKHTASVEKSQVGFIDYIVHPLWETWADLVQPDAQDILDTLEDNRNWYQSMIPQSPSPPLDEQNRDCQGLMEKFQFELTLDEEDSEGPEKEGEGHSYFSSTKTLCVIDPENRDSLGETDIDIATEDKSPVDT
Outline: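 Live HEK293 cells with a modified cyclic nucleotide-gated (CNG) channel report intracellular cAMP via membrane-potential dye fluorescence (ex 535/em 590 nm). Endogenous PDE-IV was targeted. Compounds were tested at up to 22.9 uM final; RO 20-1724 100 uM served as control.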

[21] = tested on: Zika virus NS2B-NS3 protease; test: Primary screen GU AMC qHTS for Zika virus inhibitors (AID 1347154);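 also: 0% = no-inhibitor control and -100% = no-enzyme control; nearly all actives have a fitted effect of over 70% in size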
Outline: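 Fluorogenic AMC-substrate cleavage by noncovalent NS2B-NS3 protease complex (25 nM, pH 8.0 Tris buffer with Tween 20) followed for 15 minutes at room temperature (~20% conversion). Percent inhibition from ex340/em450 signal change, fitted by 4-parameter Hill equation.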

[22] = Primary qHTS for small molecule stabilizers of the endoplasmic reticulum resident proteome: Secreted ER Calcium Modulated Protein (SERCaMP) assay (AID 1508630); also: % is scaled to controls: 0 for no effect and ±100 for the full control effect
Outline: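 GLuc-SERCaMP-expressing SH-SY5Y cells, pretreated 16 h with compound, are challenged with thapsigargin to empty ER calcium stores; after 4 h, coelenterazine is added directly to the medium and luminescence is imaged.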

C1CCc2nnnn2CC1
inactive: outcome [1] | outcome [2] | Potency [3] | Potency [4] | Potency [5] | Potency [6] | outcome [7] | Potency [8] | outcome [9] | Potency [10] | Potency [11] | Potency [12] | Potency [13]

C=C1C(C)C2C(Cc3ccccc3)NC(=O)C23C(OC(C)=O)C=CC(C)(O)CC(C)CC=CC3C1O (stereo not drawn)
inactive: Potency [10]

C1CN(P2(N3CC3)=NP(N3CC3)(N3CC3)=NP(N3CC3)(N3CC3)=N2)CCO1 (stereo not drawn)
inactive: Potency [14] | max response [15] -9.28% | Potency [16] | Potency [17] | Potency (astro)

Clc1ccc([C@@H]2C[C@H]3CC[C@@H]2N3)cn1
inactive: Potency [18] | outcome [19] | Potency [20] | Potency [6] | max response [15] 7.9% | Potency [16] | Potency [10] | Potency [11] | Potency [12] | Potency [13] | Potency [21] | Potency [22] | Potency [17] | Potency (astro)
